Experimental data taken from PMC4336329 (PLoS ONE, 2015).
Among all 310,000 compounds or so, about 14,000 (4.5%) showed an effect of 50% or more. Effects have a minus sign here. The sample as a whole holds a higher share of strong results than the screen did.

Biological target: human ether-à-go-go-related gene (hERG) potassium channel (human, UniProt Q12809)
Assay: primary screen, population patch clamp on CHO cells stably expressing hERG; higher = less effect of the substance
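Note: peak tail current of the secondary pulse compared with the same well before compound.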

Chain of human ether-à-go-go-related gene (hERG) potassium channel (Q12809 whole entry, looked up): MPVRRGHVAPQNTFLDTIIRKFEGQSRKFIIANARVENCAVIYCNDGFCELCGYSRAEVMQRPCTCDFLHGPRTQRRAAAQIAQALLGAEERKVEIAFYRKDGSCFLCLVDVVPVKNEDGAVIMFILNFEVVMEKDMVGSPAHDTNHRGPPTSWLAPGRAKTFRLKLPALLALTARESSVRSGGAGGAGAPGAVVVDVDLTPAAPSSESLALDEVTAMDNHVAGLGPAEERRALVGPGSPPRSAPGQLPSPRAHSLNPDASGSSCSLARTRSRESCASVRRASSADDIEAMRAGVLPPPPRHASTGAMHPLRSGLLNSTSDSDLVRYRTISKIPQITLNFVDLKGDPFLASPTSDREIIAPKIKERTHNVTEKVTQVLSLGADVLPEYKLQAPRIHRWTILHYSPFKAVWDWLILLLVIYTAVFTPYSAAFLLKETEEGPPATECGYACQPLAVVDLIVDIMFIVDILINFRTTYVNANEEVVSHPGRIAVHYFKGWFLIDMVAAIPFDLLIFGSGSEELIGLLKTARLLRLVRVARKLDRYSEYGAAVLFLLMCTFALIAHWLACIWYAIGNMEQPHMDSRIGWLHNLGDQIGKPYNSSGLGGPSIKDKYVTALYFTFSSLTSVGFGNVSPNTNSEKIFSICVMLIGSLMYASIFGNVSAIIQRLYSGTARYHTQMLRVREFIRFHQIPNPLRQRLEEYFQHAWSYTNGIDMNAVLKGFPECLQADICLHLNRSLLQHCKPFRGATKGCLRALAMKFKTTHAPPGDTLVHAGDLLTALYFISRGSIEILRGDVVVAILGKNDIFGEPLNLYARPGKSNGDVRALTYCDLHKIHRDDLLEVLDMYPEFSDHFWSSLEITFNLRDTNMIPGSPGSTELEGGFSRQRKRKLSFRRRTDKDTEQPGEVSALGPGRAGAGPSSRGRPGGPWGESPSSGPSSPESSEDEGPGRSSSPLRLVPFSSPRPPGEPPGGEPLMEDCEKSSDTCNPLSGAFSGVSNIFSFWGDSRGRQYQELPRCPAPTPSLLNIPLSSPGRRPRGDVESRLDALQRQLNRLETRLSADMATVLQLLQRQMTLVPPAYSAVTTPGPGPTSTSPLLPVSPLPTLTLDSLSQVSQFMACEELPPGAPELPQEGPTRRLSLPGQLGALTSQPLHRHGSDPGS

Row | SMILES | hERG current change (%, negative = inhibition) at 10uM [%]
1 | OC(CNCc1ccccc1)(c1ccc(F)cc1)c1ccc(F)cc1 | -38.1
2 | C[C@H](NC(=O)c1[nH]cnc1C(=O)Nc1ccc(CNC(=O)OC(C)(C)C)cc1)C(=O)OC(C)(C)C | 17.2
3 | CCCCn1c(NC(=O)c2ccc(Br)o2)c(C(=O)OCC)c2nc3ccccc3nc21 | -53.8
4 | COc1cccc(C(=O)Nc2cccc(NC(C)=O)c2)c1 | -8.39
5 | Cl.N=c1sccn1CC(=O)Nc1cccc2ccccc12 | 2.9
6 | COc1ccc(NC(=O)CN(C)C(=O)c2cccc3ccccc23)cc1 | 3.09
7 | O=C(O)c1nn2c(C(F)(F)F)cc(-c3cccs3)nc2c1Cl | 1.4
8 | Cc1cc(NC(=O)C2CC=CCC2C(=O)O)no1 (centres unmarked) | -1.9
9 | CCOC(=O)C(C)Sc1nc2c(c(=O)[nH]c(=O)n2C)n1CCc1ccccc1 (centres unmarked) | -49.8
10 | CCCCc1cc(=O)oc2cc(C)cc(OCC(=O)NCc3cccnc3)c12 | -54.1
11 | O=C(c1ccc(N2CCOCC2)c([N+](=O)[O-])c1)N1CCN(S(=O)(=O)c2cccs2)CC1 | -47.3
12 | CCNC(=O)OCC12CC3CC(CC(C3)C1)C2 | -5.85
13 | CCOc1ccc(N(CC(=O)Nc2ccccc2C(=O)NC(C)CC)S(C)(=O)=O)cc1 (centres unmarked) | -13.3
14 | Cc1sc2nc(C3CC3)nc(N3CCN(C(=O)c4ccc(Cl)cc4)CC3)c2c1C.Cl | -57.1
15 | C=C1Cn2c(nnc2-c2ccc(Cl)cc2)S1 | -27.4
16 | Cc1cc(=O)oc2cc(OCC(=O)NC3CC(C)(C)NC(C)(C)C3)ccc12 | -34.2
17 | Cc1ccc(S(=O)(=O)Nc2nc(CN3CCOCC3)nc3sc(C)c(C)c23)cc1 | -43
18 | Cc1cccc(NC(=O)NCC2CC2)c1 | 4.74
19 | Fc1ccc(COc2ccccc2-c2ccnc3ncnn23)cc1 | -6.51
20 | Cc1ccc(CN2CCN(Cc3ccc4c(c3)OCCO4)CC2CCO)cc1 (centres unmarked) | -39.8
21 | O=C1C2CCCN2C(=O)N1CCCCN1CCN(c2ccc(F)cc2)CC1 (centres unmarked) | -43.2

Row | SMILES | hERG current change (%, negative = inhibition) at 10uM [%]
22 | CCCn1c(C(O)c2ccc(C)cc2)nc2ccccc21 (centres unmarked) | 15.8
23 | c1cc2c3c(cccc3c1)C(N1CCCCCC1)=N2 | -67
24 | Cc1nc2c(-c3ccc(F)cc3)c(C)nn2c(C)c1CCC(=O)NC(C)CCc1ccco1 (centres unmarked) | -68.8
25 | O=C(NCCO)c1nc(C(=O)c2ccccc2)c2ccccc2n1 | 15.9
26 | O=C(NCCc1ccco1)c1nn(Cc2ccccc2)c(=O)c2ccccc12 | 10.3
27 | Cc1cccc2sc(N(CCCN(C)C)C(=O)c3ccc(Cl)s3)nc12.Cl | -69.7
28 | FC(F)(F)c1cc(-c2ccc(Cl)cc2)nc2ncnn12 | -16.2
29 | COc1ccccc1CCNC(=O)CCC(=O)N1CC2C[C@@H](C1)Cn1c2cccc1=O | 6.31
30 | COc1ccc(-c2ocnc2C(=O)NCc2nn(-c3ccccc3)nc2C)cc1 | 5.05
31 | COc1cc2cc(CCCOC(=O)c3cccc(Br)c3)oc(=O)c2cc1OC | -2.2
32 | CN(CC(=O)Nc1cccc(F)c1)C(=O)/C=C/c1cn(Cc2ccccc2)nc1-c1cccnc1 | -48.8
33 | O=S(=O)(c1ccccc1)c1nc(NCc2ccccc2)sc1Cl | -9.88
34 | COCC(=O)Nc1nnc(COc2ccc(Cl)cc2)s1 | -0.556
35 | COc1ccc(N2CCN(C(=O)COC(=O)CCOc3ccccc3C)CC2)cc1 | -62.5
36 | Cc1ccccc1CS(=O)(=O)CCC(=O)NCCN1CCN(c2cccc(Cl)c2)CC1 | -42.5
37 | CC(C)(C)c1ccc(C(=O)Nc2cccc3ncccc23)cc1 | -2.82
38 | CCC(=O)NCCc1nc2cc(NC(=O)Nc3ccccc3)ccc2n1C | 18.8
39 | O=C(N/N=C/c1ccco1)c1cc(-c2ccccc2)nc2ccccc12 | 2.45
40 | Cl.N=C(c1cccc([N+](=O)[O-])c1)N1CCCCCC1 | 2.26
41 | COC(=O)[C@@]1(Cc2ccc(F)cc2)[C@H]2c3cc(C(=O)N4CCCC4)n(CCc4c[nH]c5ccc(OC)cc45)c3C[C@H]2CN1C(=O)c1ccccc1 | 3.92
42 | O=Cc1cc([N+](=O)[O-])ccc1N1CCN(Cc2ccc3c(c2)OCO3)CC1 | -67.5

Row | SMILES | hERG current change (%, negative = inhibition) at 10uM [%]
43 | COc1ccc(C(=O)Nc2ncccc2C)cc1S(=O)(=O)N1CCCc2ccccc21 | 9.01
44 | COc1ccccc1N1CCN(C(=O)Cn2ncc3c([nH]c4ccccc43)c2=O)CC1 | 4.74
45 | COc1ccc(-c2csc(NC(=O)C3CCN(C(=O)c4ccc(F)cc4)CC3)n2)cc1OC | -13.8
46 | CCCC(=O)Nc1ccc2c(c1)nc(CCN1CCCCC1)n2C | -4.96
47 | COc1cccc(C2CC(c3ccccc3Cl)n3nc(N)nc3N2)c1 (centres unmarked) | -9.01
48 | COc1ccc(C(=O)NC(=S)Nc2cccc3nc(C)ccc23)cc1OC | 8.45
49 | CCOC(=O)N1CCN(S(=O)(=O)c2ccc(Cl)cc2)CC1 | 0.615
50 | COc1cc([N+](=O)[O-])ccc1NC(=O)Cc1ccc(F)cc1 | 0.277
51 | Cc1ccc(N(C(=O)CNC(=O)c2ccco2)C(C(=O)NC2CCCCC2)c2cccnc2)c(C)c1 (centres unmarked) | -71.9
52 | CN(C(=O)c1cccc(N2C(=O)C3C4C=CC(C4)C3C2=O)c1)C1CCCCC1 (centres unmarked) | 0.921
53 | CN(c1cccc(NC(=O)c2cccc([N+](=O)[O-])c2)c1)S(C)(=O)=O | 13.1
54 | Cc1cc(C)n(-c2nc(NC(C)(C)C)nc(NC(C)(C)C)n2)n1 | -6.46
55 | COc1cccc(-c2nn(-c3ccc(C)cc3)cc2C(=O)N2CCN(C3CCS(=O)(=O)C3)CC2)c1 (centres unmarked) | -57
56 | CCOC(=O)c1ccccc1NC(=O)c1cn(-c2ccc(C)c(C)c2)c(=O)c2ccccc12 | -2.12
57 | CCOC(=O)C1(CCc2ccccc2)CCN(C(=O)CCc2cnn(C)c2)CC1 | -51.2
58 | O=c1c2ccccc2nc2c3ccccc3c(NCc3ccccn3)nn12 | -13.5
59 | NS(=O)(=O)c1ccc(CCNC(=O)C2Cc3ccccc3CN2C(=O)c2ccco2)cc1 (centres unmarked) | 9.39
60 | CCCn1c(=N)n(CC(O)c2ccc(C)cc2)c2ccccc21.Cl (centres unmarked) | -65.6
61 | CCc1ccccc1NC(=O)Cc1cn(C)c2ccccc12 | 3.59
62 | O=C(COc1ccccc1)NNc1nc2c(F)cccc2s1 | 32.6
